Test results as given in PubChem BioAssay (NCI).
About 83,000 compounds went through this panel and 20% of them were active in at least one assay; those are over-represented in the sample as a whole.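 In brief: 96-well plates, 48 h treatment, single concentration, percent growth endpoint.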 Calls of active or inactive are those of the source. Rule for the calls: active = growth percent below 10; inactive = the rest.

How the values were obtained:
Experiment in all cases: NCI-60 one-dose screen, 48 h (100 = growth as untreated, 0 = no growth, -100 = all killed)
Settings in all cases: 10 µM unless noted
[1] = test system: SK-MEL-2 melanoma
[2] = test system: EKVX NSCLC
[3] = test system: SN12C renal
[4] = test system: UO-31 renal
[5] = test system: TK-10 renal
[6] = test system: ACHN renal
[7] = test system: CAKI-1 renal
[8] = test system: A498 renal
[9] = test system: CCRF-CEM leukemia
[10] = test system: MOLT-4 leukemia
[11] = test system: RPMI-8226 leukemia
[12] = test system: OVCAR-8 ovarian
[13] = test system: OVCAR-5 ovarian
[14] = test system: OVCAR-4 ovarian
[15] = test system: SK-OV-3 ovarian
[16] = test system: IGROV1 ovarian
[17] = test system: OVCAR-3 ovarian
[18] = test system: HS 578T breast
[19] = test system: NCI/ADR-RES ovarian

Measured: growth

COc1cnc2c(c1)C(=O)c1c-2n(CCCN2CCN(C)CC2)c(=O)c2cc(Cl)ccc12
active: [8] -4.26% | [9] -14.6% | [10] -36.6%
inactive: [1] 32.3% | [2] 51.5% | [3] 43% | [4] 40.1% | [5] 48.5% | [6] 18.4% | [7] 45.3% | [11] 43.5% | [12] 31% | [13] 77.9% | [14] 43.9% | [15] 52.3% | [16] 58.9% | [17] 68.3% | [18] 54.8% | [19] 44.8%

Cc1cc(-c2ccccc2)on1
inactive: [1] 107% | [2] 103% | [3] 103% | [4] 82.5% | [5] 110% | [6] 103% | [7] 98.2% | [8] 126% | [9] 97.8% | [10] 92.4% | [11] 108% | [12] 106% | [13] 106% | [14] 102% | [15] 93.1% | [16] 98.1% | [17] 112% | [18] 104% | [19] 105%

N=C(N)c1ccc(NCCNc2ccc(C(=N)N)cc2)cc1
active: [9] -71.7% | [10] -52.9%
inactive: [1] 97.3% | [2] 102% | [3] 46% | [4] 87.2% | [5] 111% | [6] 85.5% | [7] 74.3% | [8] 90.2% | [11] 82.8% | [12] 92.4% | [13] 95.1% | [14] 110% | [15] 133% | [16] 98.5% | [17] 110% | [18] 109% | [19] 99%

CCCC(CCC)(C(N)=O)C(=O)O
inactive: [1] 120% | [2] 105% | [3] 102% | [4] 92.2% | [5] 115% | [6] 103% | [7] 95.3% | [8] 104% | [9] 103% | [10] 113% | [11] 112% | [12] 102% | [13] 99.6% | [14] 101% | [15] 105% | [16] 119% | [17] 110% | [18] 106% | [19] 107%

O=C(N/N=C/c1ccc([N+](=O)[O-])o1)c1ccc(O)cc1
inactive: [1] 24.1% | [2] 71.2% | [3] 29.4% | [4] 84.7% | [5] 125% | [6] 66.5% | [7] 88.3% | [8] 112% | [9] 34.6% | [10] 48.4% | [11] 39.8% | [12] 17.6% | [13] 78.7% | [14] 42% | [15] 63.8% | [16] 30.5% | [17] 23.4% | [19] 36.6%

CN(C)c1ccc(/C=C\c2cccc[n+]2C)cc1
active: [11] 3.96% | [17] 9.08%
inactive: [1] 75.6% | [2] 23% | [3] 52.2% | [4] 59.5% | [5] 67.2% | [6] 77.3% | [7] 42.1% | [8] 13.4% | [9] 49.6% | [10] 74.4% | [12] 28.6% | [13] 49.5% | [14] 34.1% | [15] 42.2% | [16] 68.8% | [18] 61.5% | [19] 105%

COc1ccc(/C=C/c2nc(NCCCN(C)C)c3ccccc3n2)cc1
active: [1] -50.9% | [9] -44.9% | [10] -46% | [11] 0.379%
inactive: [2] 64.3% | [3] 86.7% | [4] 81.9% | [5] 89.3% | [6] 122% | [7] 87.7% | [8] 93.6% | [12] 79.8% | [13] 76.9% | [14] 62.9% | [15] 121% | [16] 49.9% | [17] 79.4% | [18] 90.5% | [19] 87.9%

O=C(NNC(=O)c1cccc(Cl)c1)c1ccccc1
inactive: [1] 100% | [2] 103% | [3] 106% | [4] 99.3% | [5] 117% | [6] 130% | [7] 103% | [8] 73.2% | [9] 98.4% | [10] 100% | [11] 101% | [12] 106% | [13] 103% | [14] 103% | [15] 114% | [16] 115% | [17] 115% | [18] 105% | [19] 111%

O=C(c1ccc(OCCN2CCCCC2)cc1)c1c(-c2ccc(O)cc2)sc2cc(O)ccc12
inactive: [1] 102% | [2] 83.3% | [3] 80.4% | [4] 67.1% | [5] 129% | [6] 91.5% | [7] 76% | [8] 90.9% | [9] 59.7% | [10] 76.3% | [11] 82.9% | [12] 86.8% | [13] 124% | [14] 72.8% | [15] 100% | [16] 76.1% | [17] 91.8% | [19] 91.5%

C=C(COC(C)=O)[C@H]1CC/C(C)=C/CC/C(C)=C/CC[C@@]2(C)O[C@H]2C1
inactive: [1] 101% | [2] 106% | [3] 106% | [4] 99.9% | [5] 108% | [6] 99.8% | [7] 126% | [8] 119% | [9] 328% | [10] 110% | [11] 180% | [12] 103% | [13] 99.2% | [14] 115% | [15] 125% | [16] 103% | [17] 121% | [18] 108% | [19] 102%

O=C(Nc1ccc(Cl)cc1)c1cc(-c2ccc(Cl)cc2)c2sc(=O)[nH]c2n1
active: [1] -29.3% | [2] 9.13% | [3] -9.7% | [4] -5.54% | [5] 0.672% | [6] 0.731% | [7] 8.17% | [8] -43.8% | [9] 5.46% | [10] -24.2% | [11] -6.18% | [12] 4.75% | [15] -24.3% | [17] 1.82% | [18] -14.4% | [19] 5.64%
inactive: [13] 32% | [14] 13% | [16] 28.1%

COc1ccc(C2NC(=O)c3cc4c(cc3N2)OCO4)cc1 (configuration not stated)
inactive: [1] 10.5% | [2] 58.1% | [3] 31.6% | [4] 67.3% | [5] 52.8% | [6] 46.3% | [7] 55.2% | [9] 14.8% | [10] 16.5% | [11] 27.8% | [12] 22.3% | [13] 45.3% | [14] 59.5% | [16] 42.8% | [18] 16.4%
active: [8] 8.76% | [15] -7.72% | [17] -45.9% | [19] 3.94%

CC1CCCN(CCCCOc2ccc(-c3ccc(C#N)cc3)cc2)C1 (configuration not stated)
inactive: [1] 88.6% | [2] 88.9% | [3] 89.3% | [4] 74.5% | [5] 80.6% | [6] 111% | [7] 98.7% | [8] 82.4% | [9] 59.4% | [10] 83.4% | [11] 71.1% | [12] 82.3% | [13] 97.1% | [14] 93.8% | [15] 95.3% | [16] 107% | [17] 98.6% | [18] 87.4% | [19] 89.7%

CN(C)CCCN1c2ccccc2CCc2ccccc21
inactive: [1] 105% | [2] 107% | [3] 80.1% | [4] 83.2% | [5] 93.3% | [6] 91.4% | [7] 84.6% | [8] 124% | [9] 97.6% | [10] 83.7% | [11] 99.4% | [12] 97.4% | [13] 103% | [14] 68.7% | [15] 94.1% | [16] 94.8% | [17] 116% | [18] 103% | [19] 107%

CSc1nc(N)c2[nH]c(-c3cc4ccccc4[nH]c3=O)nc2n1
inactive: [1] 74.2% | [2] 103% | [3] 85.1% | [4] 57.3% | [5] 106% | [6] 61.1% | [7] 68.9% | [8] 92.4% | [9] 91.6% | [10] 79.8% | [11] 85.1% | [12] 90.2% | [13] 119% | [14] 83.7% | [15] 66.1% | [16] 61.5% | [17] 119% | [18] 94.6% | [19] 94.8%

N=c1nc(N2CCCCC2)cc(N)n1O
inactive: [1] 118% | [2] 108% | [3] 98.8% | [4] 104% | [5] 112% | [6] 97.5% | [7] 101% | [8] 117% | [9] 112% | [10] 93% | [11] 109% | [12] 103% | [13] 103% | [14] 92.5% | [15] 103% | [16] 118% | [17] 112% | [18] 109% | [19] 122%
